Bioassay records: PubChem BioAssay, National Center for Advancing Translational Sciences (NCATS)
DT40 TDP1 no CPT: qHTS for Inhibitors of human tyrosyl-DNA phosphodiesterase 1 (TDP1): qHTS in cells in absence of CPT; Potency, µM (series often up to 46.2 µM), without a hit: top-dose activity change, negative = growth inhibition, usual class: inhibitors; AID 686978, 2013; DT40 Tdp1-/- hTDP1 cells, no CPT, ATP luminescence, 48 h; 420,000 compounds, 15% hits; note: potency is the fitted concentration of half-maximal effect; % is set by controls: 0 for no effect and ±100 for the full control effect; nearly all actives have a fitted effect of over 55% in size
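Growth of hTDP1-complemented DT40 Tdp1-knockout cells is measured by ATP luminescence after at least 48 hr compound exposure at 37 °C, with DMSO substituting for the 20 nM CPT used in the parallel screen.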
TDP1 cell CPT: growth inhibition of DT40 Tdp1-/-;hTDP1 cells with camptothecin (screen for TDP1 inhibitors) | 420,000 compounds, 12% hits | Potency, µM (titrated, usually from 46.2 µM), inactives show at the top dose activity change, negative = growth inhibition, most hits filed as inhibitors | chicken DT40 Tdp1-/-;hTDP1 cells + 20 nM CPT, ATP luminescence, 48 h | AID 686979; note: potency is the fitted concentration of half-maximal effect; % is set by controls: 0 for no effect and ±100 for the full control effect; nearly all actives have a fitted effect of over 55% in size
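Chicken DT40 Tdp1-/- cells stably complemented with human TDP1 were seeded at 400 cells/well in medium containing 20 nM camptothecin, exposed to pin-transferred compounds, and grown at 37 °C for at least 48 hr. Viability was read as ATP luminescence.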
S-ASM inh: blocks human secretory acid sphingomyelinase | P17405 | placental ASM, HMU-PC fluorogenic substrate, 60 min | Potency, µM (top dose mostly 57.5 µM), inactives show at the top dose activity change, negative = inhibition, usual class: inhibitors | 340,000 compounds, 0.006% hits; note: potency is the fitted concentration of half-maximal effect
Target sequence (P17405 47-631 limits assumed): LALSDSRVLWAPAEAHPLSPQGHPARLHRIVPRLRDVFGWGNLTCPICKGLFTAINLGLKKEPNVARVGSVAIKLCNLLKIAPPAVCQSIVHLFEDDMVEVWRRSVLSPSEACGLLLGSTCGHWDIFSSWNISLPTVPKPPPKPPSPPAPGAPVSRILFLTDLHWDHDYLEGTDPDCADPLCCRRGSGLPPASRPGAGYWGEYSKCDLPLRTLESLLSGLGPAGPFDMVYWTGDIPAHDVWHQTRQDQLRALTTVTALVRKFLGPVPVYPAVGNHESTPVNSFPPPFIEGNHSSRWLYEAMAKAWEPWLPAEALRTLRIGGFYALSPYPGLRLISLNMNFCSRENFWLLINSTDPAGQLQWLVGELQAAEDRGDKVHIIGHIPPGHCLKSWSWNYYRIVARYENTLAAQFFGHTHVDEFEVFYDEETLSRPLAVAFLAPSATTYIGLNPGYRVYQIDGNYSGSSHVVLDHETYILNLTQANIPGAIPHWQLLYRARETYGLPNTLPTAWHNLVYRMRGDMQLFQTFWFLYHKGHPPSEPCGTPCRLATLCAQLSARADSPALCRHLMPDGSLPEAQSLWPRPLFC
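Fluorogenic HMU-PC substrate (9 uM final) is turned over by placental ASM in 60 min at 37 C after a 10 min compound preincubation. Reaction ended by alkaline stop (pH 10), with fluorescence read at 386/447 nm.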
HepG2 tox: HepG2 cytotoxicity, counter-screen for TGF-b inhibitors. HepG2 CAGA-GFP viability, ATP luminescence, 18 h. Potency, µM (doses to about 46.1 µM), for inactives: top-dose activity change, negative = cytotoxicity, most hits filed as cytotoxic. 410,000 compounds, 0.76% hits. AID 588856; note: potency is the fitted concentration of half-maximal effect
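HepG2 CAGA-GFP cells (1000/well, DMEM with 1% FBS) received compound, then TGF-beta at 500 pg/mL final, and were incubated 18 hours at 37 degrees C. Viability was read by CellTiter-Glo luminescence. Media-only wells were set as complete cell-killing and DMSO as no toxicity.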
IL1B secr inh: inhibitors of inflammasome signaling (IL-1 beta secretion); activity change, % at 57.5 µM; THP-1 LPS/ATP IL-1B secretion, AlphaLISA, 16 h; hits give low values; 360,000 compounds, 4.7% hits; in the data active = activity change below about -50%; inconclusive = mostly about -30% to -49%; note: % is set by controls: 0 for no effect and ±100 for the full control effect
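THP-1 cells pretreated 1 hr with compounds (up to 57.5 uM final), then stimulated with LPS (250 ng/mL final) plus ATP (1.25 mM final); secreted IL-1B measured by AlphaLISA after 16 hr, decreased signal indicating inhibition.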
TGFb SMAD3 inh: inhibitors of TGF-b signaling; HepG2 CAGA-GFP TGF-b/SMAD3 reporter, GFP fluorescence, 18 h; TGF-beta stimulated, 500 pg/mL final; AID 588855; Potency, µM (series often up to 46.1 µM), inactives show top-dose activity, negative = inhibition, most hits filed as inhibitors; 410,000 compounds, 1.2% hits; note: potency is the fitted concentration of half-maximal effect; % is set by controls: 0 for no effect and ±100 for the full control effect; nearly all actives have a fitted effect of over 65% in size
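Per well, imaged GFP fluorescence of HEPG2 CAGA-GFP cells gives the signal; cells get compound, then TGF-beta (500 pg/mL final), 18 h at 37 degrees C; %Activity versus -TGF-beta and +DMSO controls.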
* = called active by the depositor; ? = inconclusive; nt = no result shown; [ ] = another dose, or the depositor's remark. A selection: hits, their analogues and other compounds. The true share with any hit is near 19%. Unless noted, calls come from the whole dose curve; as a rule, active = well fitted curve in the direction sought with a large enough effect; inconclusive = small, poorly fitted or top-dose-only effect, or another doubt; inactive = no such curve, though single readings can be large; an effect the other way counts as inactive or inconclusive.

SMILES | DT40 TDP1 no CPT | TDP1 cell CPT | S-ASM inh | HepG2 tox | IL1B secr inh | TGFb SMAD3 inh
COC(=O)/C=C/c1cc(O)ccc1O | 1.16µM* | 0.731µM* | nt | nt | nt | nt
COc1ccc(OCCSc2nc(-c3ccccc3)cc(=O)[nH]2)cc1 | -4.7% | 8.7% | 0.8% | -1.1% | 7.3 | 1.6%
Cc1ccc(S(=O)(=O)N2CCN(C(=O)CN3C(=O)NC(C)(c4ccc5ccccc5c4)C3=O)CC2)cc1 (stereo unspecified) | ? | ? | -0.3% | -26.1% | -11.7 | ?
CCCCOC(=O)c1ccc(NC(=O)c2ccc3c(c2)CCN3S(=O)(=O)c2ccccc2)cc1 | 7.31µM* | 5.8µM* | nt | -11.4% | nt | -1.4%
COc1ccc(C2CC(c3ccccc3)=NN2S(=O)(=O)c2ccccc2)cc1 (stereo unspecified) | 4.61µM* | 7.31µM* | -5.9% | -4.6% | 0.0 | ?
CCC(C)(C)NC(=O)c1ccc(S(=O)(=O)N(C)c2ccccc2OC)cc1 | -10.6% | -19.8% | 1.7% | -1.3% | 3.0 | -4.9%
C[C@H](CO)N1C[C@H](C)[C@@H](CN(C)Cc2ccncc2)Oc2c(NC(=O)CCC(F)(F)F)cccc2C1=O | -25.9% | 1.3% | 0.2% | -4.5% | 22.3 | -2.7%
C/C(=C\C(=O)c1ccc(Cl)cc1)Nc1ccc(Br)cc1 | -28.2% | -3.3% | 1.7% | -5.7% | -50.3* | 2.9%
COc1ccc2cc3cc(C(=O)NCCN4CCN(c5ccccc5F)CC4)oc3nc2c1 | 16.4µM* | ? | 159.0% | -6.6% | -18.1 | -8.1%
CN(c1ccccc1)S(=O)(=O)c1ccc(C(=O)NCc2ccco2)cc1 | 16.4µM* | ? | 4.2% | -1.7% | 9.0 | 0.0%
O=c1cc(N2CCN(c3ccccc3Cl)CC2)[nH]c(=O)n1Cc1ccc(F)cc1 | 1.46µM* | 4.61µM* | -4.5% | -13.7% | 18.2 | 0.5%
O=C(CSc1cn(CC(=O)N2CCCCCC2)c2ccccc12)Nc1ccccc1F | ? | ? | nt | -16.9% | nt | -14.8%
COC(=O)[C@@]1(C)[C@H]2C(=O)N(Cc3ccccc3)C(=O)[C@H]2[C@H]2CN=C(SCc3ccc(C)cc3)N21 | ? | ? | -0.7% | 8.7% | 5.8 | -16.8%
O=C(Nc1nnc([C@H]2C[C@H](O)[C@@H](CO)O2)s1)Nc1ccccc1C(F)(F)F | -1.7% | -0.1% | nt | 4.4% | -3.9 | 9.6%
O=S(=O)(NCCC1=CCCCC1)c1cccc(Br)c1 | 18.4µM* | ? | -8.0% | -27.7% | 2.4 | ?
Cn1c(=O)c2[nH]c(CN3CCCCC3)nc2n(C)c1=O | 20.4% | 6.9% | 3.5% | 6.8% | 21.8 | 0.0%
CCN(CC)S(=O)(=O)c1ccc(NC(=O)CN(c2ccccc2)S(=O)(=O)N(C)C)cc1 | nt | nt | nt | -15.8% | nt | 4.6%
CCOC(=O)C1=C(COC(=O)CNS(=O)(=O)c2c(F)cc(F)cc2Br)NC(=O)NC1C (stereo unspecified) | 10.7% | 0.1% | 1.3% | 5.6% | 14.6 | 6.9%
CCc1ccccc1NC(=O)Cn1nc(-c2cc(C)ccc2C)c2c(c1=O)CCCC2 | 14.6µM* | ? | nt | -10.4% | nt | ?
COc1ccc(C)cc1-n1cnc2cc(C(=O)NC3CCCC3)ccc21 | ? | ? | nt | -7.6% | nt | -2.7%
Cc1ccc(CNC(=O)CCCn2nc(C)n3c(cc4sccc43)c2=O)cc1 | -17.6% | -17.8% | nt | 8.6% | nt | -17.5%
CCC(=O)NC(c1cc(Cl)c2cccnc2c1O)C1CC1 (stereo unspecified) | nt | nt | 7.3% | -22.8% | nt | 2µM*
CC(=O)C1=C(C)NC(SCc2cccc([N+](=O)[O-])c2)=C(C#N)C1c1ccco1 (stereo unspecified) | ? | ? | -7.9% | -29.3% | -65.8* | -11.2%
